In all, about 350,000 compounds went through this assay and about 7,000 (2%) were called active. This is one part of a sample in which actives are shown more often than they occur. Rule as the data show it: active = activation above about 40%; inconclusive = no clear call, values can overlap the other calls; inactive = below that.
experiment: Bmi1 luciferase reporter increase in mESCs, primary screen, esBAF inhibitor project, mouse ES cells, Bmi1 luciferase knock-in, single point (AID 602393); conditions: 24 h, at 12.5 µM, hits give high values, 100% = twice the neutral-well signal;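 also: 0% = median of the plate's neutral control wells and 100% = double that signal; a rise in the Bmi1 reporter signal indicates esBAF inhibition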

For `CCOC(=O)c1cc(-c2sc(NC(=O)c3ccccc3)nc2C)n(Cc2ccccc2)n1`, which reporter increase is on record?
Its reporter increase is 56% (active).

With `CCCC#Cc1cnc2c(c1)C(=O)N([C@@H](C)CO)C[C@@H](C)[C@@H](CN(C)C(=O)c1ccccc1)O2` as the molecule, how does the reporter increase read?
Its reporter increase is -1.26% (inactive).

Which reporter increase does the source give for `CO[C@@H]1CN(C)C(=O)c2ccc(NS(=O)(=O)c3ccc(C)cc3)cc2OC[C@@H](C)N(Cc2nccs2)C[C@H]1C` here?
The reporter increase was -3.84% (inactive).

For `O=C(c1cc(-c2ccc(Cl)cc2)on1)N1CCN(c2ccccc2)CC1`, which reporter increase is on record?
The reporter increase was 60.8% (active).

With `O=C(C1CCC1)N1CCCCN2[C@H](CO)[C@H](c3ccc(-c4cccc(F)c4)cc3)[C@H]2C1` as the molecule, how does the reporter increase read?
Its reporter increase is -5.73% (inactive).

With `COc1cccc(C(=O)Nc2nnc(S(=O)(=O)N3CCOCC3)s2)c1` as the molecule, how does the reporter increase read?
The reporter increase was 1.13% (inactive).

For `COc1ccccc1/C=N/Nc1nc(C)c(C(C)=O)s1`, which reporter increase is on record?
The reporter increase was 43.3% (active).

With `CCC(=O)Nc1ccc2c(c1)OC[C@H](C)N(Cc1ccccc1OC)C[C@@H](C)[C@@H](OC)CN(C)C2=O` as the molecule, how does the reporter increase read?
Its reporter increase is 4.11% (inactive).

For `CC(C)n1c(COc2ccccc2)nc2ccccc21`, which reporter increase is on record?
The reporter increase was -1.17% (inactive).

Which reporter increase does the source give for `CCN1[C@@H]2c3cccc(=O)n3C[C@H]1[C@H](CO)[C@H]2C(=O)NC1Cc2ccccc2C1` here?
Its reporter increase is -2% (inactive).

With `Cc1ccc(C2=Nc3c(ccc4ccccc34)C(c3ccncc3)=NN2)cc1` as the molecule, how does the reporter increase read?
The reporter increase was 10% (inactive).

For `CC(=O)NC(c1ccccc1)c1nc(-c2cccc(C(C)C)c2)cs1` (stereo not given), which reporter increase is on record?
The reporter increase was -2.45% (inactive).

For `COc1cccc(C(=O)NNS(=O)(=O)c2ccc(F)cc2)c1`, which reporter increase is on record?
The reporter increase was -2.92% (inactive).

Which reporter increase does the source give for `CC(=O)Nc1ccc(S(=O)(=O)N(C)CC(=O)NCCC2=CCCCC2)cc1` here?
The reporter increase was -5.82% (inactive).

With `CC(C)NC(=O)N[C@H]1C=C[C@H](CC(=O)NCCN2CCCC2)O[C@@H]1CO` as the molecule, how does the reporter increase read?
Its reporter increase is -2.39% (inactive).

Which reporter increase does the source give for `CCC(=O)N(C)C[C@@H]1Oc2cc(-c3ccc(C#N)cc3)ccc2S(=O)(=O)N([C@@H](C)CO)C[C@@H]1C` here?
Its reporter increase is 2.37% (inactive).

Which reporter increase does the source give for `Cc1ccc(NC(=O)NC2CCCCC2)cc1S(=O)(=O)N1CCOCC1` here?
Its reporter increase is -1.63% (inactive).

For `O=C(C[C@@H]1C[C@@H]2c3cc(NC(=O)C4CCC4)ccc3O[C@@H]2[C@@H](CO)O1)NCCN1CCCCC1`, which reporter increase is on record?
Its reporter increase is 1.69% (inactive).

Which reporter increase does the source give for `C[C@H](CO)N1C[C@H](C)[C@@H](CN(C)S(=O)(=O)c2ccc(F)cc2)Oc2ccc(NC(=O)CCCCCC(=O)Nc3ccccc3N)cc2CC1=O` here?
Its reporter increase is 1.27% (inactive).

With `O=C(Nc1ccccc1)c1ccccc1Br` as the molecule, how does the reporter increase read?
The reporter increase was 22.5% (inactive).

With `O=C(Cc1ccc(Cl)cc1)NC(=S)Nc1ccccc1O` as the molecule, how does the reporter increase read?
The reporter increase was 2.82% (inactive).

For `O=C1N=C(N2CCOCC2)S/C1=C\C=C/c1ccccc1`, which reporter increase is on record?
Its reporter increase is 55.8% (active).

Which reporter increase does the source give for `Cc1cccc(C)c1NC(=O)COC(=O)c1ccccc1O` here?
The reporter increase was 0.59% (inactive).

For `COc1ccc(-n2cnc3cc(NCc4ccco4)ccc32)cc1`, which reporter increase is on record?
The reporter increase was 56.7% (active).

For `CCOC(=O)c1[nH]c(C)c(C(=O)OCC(=O)N2c3ccccc3CC2C)c1C` (stereo not given), which reporter increase is on record?
Its reporter increase is -0.495% (inactive).

Reference: PubChem BioAssay AID602393 (Broad Institute, 2012)
